{
  "source": "PubChem BioAssay",
  "note": "Calls of active or inactive are those of the source.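 How the source made its calls, unless noted: active means fluorescence slope higher than the sample average by over 3 SD (cut at about -0.22 in these data, passing the limit was not always enough); inactive means the rest.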",
  "data": [
    {"test_system": "not listed separately", "assay": "inhibitors of E-selectin induction by TNFa, primary screen, imaging, HUVEC, immunofluorescence, MLSMR starter and 10KST1 sets (AID 487;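 active means visually confirmed hit in the image check and inhibition above 20%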;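 on inhibition: signal is fraction of cell area covered by stained E-selectin grains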;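 on nuclei count: 100% = median nuclei count of all wells on the same plate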)", "conditions": "HUVEC TNFalpha-induced E-selectin immunofluorescence imaging, at 2 µM; inhibition: stronger effect = higher value; nuclei count: measured here: cell number, toxicity", "units": {"nuclei count": "%"}, "values": [
      {"smiles": "CC(NC(=O)c1ccco1)c1ccc2c(c1)OCCO2", "note": "(stereo unspecified)", "inhibition": "-95% (inactive)", "nuclei count": 105},
      {"smiles": "Cc1nc2ccccc2n1CCC(=O)Nc1cccc(F)c1", "inhibition": "-23.9% (inactive)", "nuclei count": 110},
      {"smiles": "O=C(NC1CCCCCC1)C1CCCN(S(=O)(=O)c2cccs2)C1", "note": "(stereo unspecified)", "inhibition": "-27.6% (inactive)", "nuclei count": 108},
      {"smiles": "COc1ccc(CC(=O)OCn2nnc3ccccc3c2=O)cc1", "inhibition": "-7.5% (inactive)", "nuclei count": 115},
      {"smiles": "CCCNC(=O)Nc1ccccc1C(=O)Nc1ccc(OC)cc1", "nuclei count": 108, "inhibition": "25.8% (inactive)"},
      {"smiles": "CCSc1nnc(N2C(=O)CC(c3ccsc3)C3=C2CC(C)(C)CC3=O)s1", "note": "(stereo unspecified)", "inhibition": "-46.6% (inactive)", "nuclei count": 115},
      {"smiles": "COc1ccccc1-n1c(SCC(=O)Nc2ccc3c(c2)OCO3)nc2c(c1=O)SCC2", "inhibition": "-54.1% (inactive)", "nuclei count": 137},
      {"smiles": "COc1ccc(S(=O)(=O)Cc2ccc(C(=O)N3CCOCC3)o2)cc1", "nuclei count": 105, "inhibition": "-79.8% (inactive)"},
      {"smiles": "Cc1ccc(S(=O)(=O)NCCSc2nnnn2-c2ccc(C(N)=O)cc2)cc1", "inhibition": "-14.3% (inactive)", "nuclei count": 111},
      {"smiles": "O=C(c1cccc(C(=O)N2CCN(c3ccc(F)cc3)CC2)c1)N1CCN(c2ccc(F)cc2)CC1", "inhibition": "-6.5% (inactive)", "nuclei count": 92.8},
      {"smiles": "CCOCCCNC(=O)c1cc2sc(Cl)cc2n1CC", "inhibition": "-80.9% (inactive)", "nuclei count": 100},
      {"smiles": "CCOc1ccc(NC(=O)CN2CCN(CC(=O)c3ccc(OCC)cc3)CC2)cc1", "inhibition": "-73% (inactive)", "nuclei count": 112},
      {"smiles": "CC1CCCC(N2CCN(C(=O)c3ccc(F)cc3)CC2)C1", "note": "(stereo unspecified)", "inhibition": "-53.4% (inactive)", "nuclei count": 114}
    ]},
    {"biological_target": "Voltage-gated potassium channel subunit beta-2 (Rattus norvegicus) (UniProt P62483)", "sequence (P62483 whole entry, looked up)": "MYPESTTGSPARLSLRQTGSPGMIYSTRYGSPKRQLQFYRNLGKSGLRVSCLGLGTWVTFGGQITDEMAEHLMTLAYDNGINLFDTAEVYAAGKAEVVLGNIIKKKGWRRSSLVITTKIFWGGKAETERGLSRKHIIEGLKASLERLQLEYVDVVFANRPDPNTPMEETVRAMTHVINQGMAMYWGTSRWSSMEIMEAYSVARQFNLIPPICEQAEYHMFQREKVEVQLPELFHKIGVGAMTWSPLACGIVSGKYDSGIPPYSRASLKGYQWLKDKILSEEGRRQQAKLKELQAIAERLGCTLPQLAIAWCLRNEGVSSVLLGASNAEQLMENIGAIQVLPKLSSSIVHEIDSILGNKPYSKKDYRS", "assay": "KvBeta enzyme negative modulators, primary screen, biochemical, NADPH fluorescence (AID 622);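 further: slope of raw intensity against log time taken from 70 to 1610 s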", "conditions": "recombinant KvBeta, 4-cyanobenzaldehyde reduction, at 10 µM, stronger effect = higher value", "values": [
      {"smiles": "COc1ccc(C)cc1NC(=O)CN1CCN(S(=O)(=O)c2ccc(Cl)cc2)CC1", "fluorescence slope": "-0.41 (inactive)"},
      {"smiles": "COc1cccc(C(=O)Nc2c(C(N)=O)oc3ccccc23)c1", "fluorescence slope": "-0.545 (inactive)"},
      {"smiles": "O=C(CC(Cc1ccccc1)C(=O)O)NCCc1ccc2c(c1)OCO2", "note": "(stereo unspecified)", "fluorescence slope": "-0.424 (inactive)"},
      {"smiles": "CC(=O)c1cccc(NC(=O)CCNS(=O)(=O)c2cccc3nsnc23)c1", "fluorescence slope": "-0.539 (inactive)"},
      {"smiles": "COc1ccc(-n2c(=O)cc(N3CCN(Cc4ccccc4)CC3)[nH]c2=O)cc1", "fluorescence slope": "-0.621 (inactive)"},
      {"smiles": "Cc1cc(N2C(=O)C(O)=C(C(=O)c3ccc(C)o3)C2c2cccs2)no1", "note": "(stereo unspecified)", "fluorescence slope": "-0.42 (inactive)"},
      {"smiles": "COC(=O)C1=C(C)NC(C)=C(C(=O)OC)C1C(=O)OC1CCCCC1=O", "note": "(stereo unspecified)", "fluorescence slope": "-0.425 (inactive)"},
      {"smiles": "O=C(Cc1cccs1)Nc1ccccc1NC(=O)Cc1cccs1", "fluorescence slope": "-0.366 (inactive)"},
      {"smiles": "CCOC(=O)c1cc2c(=O)n3ccccc3nc2n(CCCOC)c1=NC(=O)C(C)(C)C", "fluorescence slope": "-0.348 (inactive)"},
      {"smiles": "CCOC(=O)c1cc(-c2ccco2)nc2c1c(C)nn2CCC#N", "fluorescence slope": "-0.214 (active)"},
      {"smiles": "Cc1cc(C)c(C#N)c(SCC(=O)Nc2ccc(S(=O)(=O)Nc3onc(C)c3C)cc2)n1", "fluorescence slope": "-0.448 (inactive)"},
      {"smiles": "O=c1c2nnn(Cc3ccc(Cl)cc3)c2ncn1Cc1ccc(F)cc1", "fluorescence slope": "-0.539 (inactive)"},
      {"smiles": "Cc1ccc2c(c1)CCCN2C(=O)C1CCCO1", "note": "(stereo unspecified)", "fluorescence slope": "-0.417 (inactive)"},
      {"smiles": "CC1(C)NC(=O)N(CC(O)COc2ccc(-c3ccccc3)cc2)C1=O", "note": "(stereo unspecified)", "fluorescence slope": "-0.425 (inactive)"},
      {"smiles": "CS(=O)(=O)NCc1nnc(SCC(=O)NC2CCCCC2)n1-c1ccc(F)cc1", "fluorescence slope": "-0.388 (inactive)"},
      {"smiles": "O=C(NCC1CCCO1)c1cccc(N2C(=O)C3C4C=CC(C4)C3C2=O)c1", "note": "(stereo unspecified)", "fluorescence slope": "-0.42 (inactive)"},
      {"smiles": "CC(=O)Nc1cccc(NC(=O)C2CCCN2C(=O)Nc2ccc(C)cc2)c1", "note": "(stereo unspecified)", "fluorescence slope": "-0.507 (inactive)"},
      {"smiles": "COc1cccc(CN=CC2=C(O)CC(C)(C)CC2=O)c1OC", "fluorescence slope": "-0.468 (inactive)"},
      {"smiles": "COC(=O)Cn1c(CN2CCOCC2)nc2c1c(=O)n(C)c(=O)n2C", "fluorescence slope": "-0.418 (inactive)"},
      {"smiles": "O=C(O)c1[nH]c2ccc(Cl)cc2c1CC(=O)N1CCN(C(=O)c2ccco2)CC1", "fluorescence slope": "-0.401 (inactive)"},
      {"smiles": "CC1CCN(c2oc(-c3cccc4ccccc34)nc2C#N)CC1", "fluorescence slope": "-0.0453 (active)"},
      {"smiles": "Cc1ccc(S(=O)(=O)N2CCN(C(=O)CSC3CCCC3)CC2)c(C)c1", "fluorescence slope": "-0.482 (inactive)"},
      {"smiles": "CCOC(=O)c1sc2nc(SCC#N)n(CCCN3CCCC3=O)c(=O)c2c1C", "fluorescence slope": "-0.461 (inactive)"},
      {"smiles": "COc1cc(C(Nc2ccc3c(c2)OCO3)C(=O)NC2CCCCC2)cc(OC)c1OC", "note": "(stereo unspecified)", "fluorescence slope": "-0.63 (inactive)"},
      {"smiles": "Cc1cc2c(cc(C(=O)OCC(=O)NCc3cccs3)n2C(C)C)o1", "fluorescence slope": "-0.586 (inactive)"},
      {"smiles": "O=C(CSc1nc2ccccc2nc1SCC(=O)N1CCOCC1)N1CCOCC1", "fluorescence slope": "-0.354 (inactive)"},
      {"smiles": "Cc1onc(-c2ccccc2Cl)c1C(=O)Nc1cnn(Cc2ccccc2)c1", "fluorescence slope": "-0.545 (inactive)"},
      {"smiles": "CC(NC(=O)c1ccco1)c1ccc2c(c1)OCCO2", "note": "(stereo unspecified)", "fluorescence slope": "-0.431 (inactive)"},
      {"smiles": "Cc1nc2ccccc2n1CCC(=O)Nc1cccc(F)c1", "fluorescence slope": "-0.303 (inactive)"},
      {"smiles": "O=C(NC1CCCCCC1)C1CCCN(S(=O)(=O)c2cccs2)C1", "note": "(stereo unspecified)", "fluorescence slope": "-0.428 (inactive)"},
      {"smiles": "COc1ccc(CC(=O)OCn2nnc3ccccc3c2=O)cc1", "fluorescence slope": "-0.416 (inactive)"},
      {"smiles": "CCCNC(=O)Nc1ccccc1C(=O)Nc1ccc(OC)cc1", "fluorescence slope": "-0.445 (inactive)"},
      {"smiles": "CCSc1nnc(N2C(=O)CC(c3ccsc3)C3=C2CC(C)(C)CC3=O)s1", "note": "(stereo unspecified)", "fluorescence slope": "-0.55 (inactive)"},
      {"smiles": "COc1ccccc1-n1c(SCC(=O)Nc2ccc3c(c2)OCO3)nc2c(c1=O)SCC2", "fluorescence slope": "-0.545 (inactive)"},
      {"smiles": "COc1ccc(S(=O)(=O)Cc2ccc(C(=O)N3CCOCC3)o2)cc1", "fluorescence slope": "-0.615 (inactive)"},
      {"smiles": "Cc1ccc(S(=O)(=O)NCCSc2nnnn2-c2ccc(C(N)=O)cc2)cc1", "fluorescence slope": "-0.564 (inactive)"},
      {"smiles": "O=C(c1cccc(C(=O)N2CCN(c3ccc(F)cc3)CC2)c1)N1CCN(c2ccc(F)cc2)CC1", "fluorescence slope": "-0.438 (inactive)"},
      {"smiles": "CCOCCCNC(=O)c1cc2sc(Cl)cc2n1CC", "fluorescence slope": "-0.531 (inactive)"},
      {"smiles": "CCOc1ccc(NC(=O)CN2CCN(CC(=O)c3ccc(OCC)cc3)CC2)cc1", "fluorescence slope": "-0.397 (inactive)"},
      {"smiles": "CC1CCCC(N2CCN(C(=O)c3ccc(F)cc3)CC2)C1", "note": "(stereo unspecified)", "fluorescence slope": "-0.581 (inactive)"}
    ]}
  ]
}
